Experimental data published in PubChem BioAssay (NCATS).
Results filed as inconclusive are left out. Active and inactive are the calls of the source. Calls follow the shape of the dose curve; as a rule, active = well fitted curve in the direction sought with a large enough effect; inconclusive = small, poorly fitted or top-dose-only effect, or another doubt; inactive = no such curve, though single readings can be large; an effect the other way counts as inactive or inconclusive.

Columns and labels:
[1] = target: Voltage-gated inwardly rectifying potassium channel KCNH2 (Homo sapiens) (UniProt Q12809); assay: qHTS Assay for Small Molecule Inhibitors of the Human hERG Channel Activity (AID 588834);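 also: top concentration of the series differs between compounds; lower thallium flux fluorescence means stronger hERG block; nearly all actives have a fitted effect of over 50% in size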
Sequence of Voltage-gated inwardly rectifying potassium channel KCNH2 (Homo sapiens) (Q12809 whole entry, looked up): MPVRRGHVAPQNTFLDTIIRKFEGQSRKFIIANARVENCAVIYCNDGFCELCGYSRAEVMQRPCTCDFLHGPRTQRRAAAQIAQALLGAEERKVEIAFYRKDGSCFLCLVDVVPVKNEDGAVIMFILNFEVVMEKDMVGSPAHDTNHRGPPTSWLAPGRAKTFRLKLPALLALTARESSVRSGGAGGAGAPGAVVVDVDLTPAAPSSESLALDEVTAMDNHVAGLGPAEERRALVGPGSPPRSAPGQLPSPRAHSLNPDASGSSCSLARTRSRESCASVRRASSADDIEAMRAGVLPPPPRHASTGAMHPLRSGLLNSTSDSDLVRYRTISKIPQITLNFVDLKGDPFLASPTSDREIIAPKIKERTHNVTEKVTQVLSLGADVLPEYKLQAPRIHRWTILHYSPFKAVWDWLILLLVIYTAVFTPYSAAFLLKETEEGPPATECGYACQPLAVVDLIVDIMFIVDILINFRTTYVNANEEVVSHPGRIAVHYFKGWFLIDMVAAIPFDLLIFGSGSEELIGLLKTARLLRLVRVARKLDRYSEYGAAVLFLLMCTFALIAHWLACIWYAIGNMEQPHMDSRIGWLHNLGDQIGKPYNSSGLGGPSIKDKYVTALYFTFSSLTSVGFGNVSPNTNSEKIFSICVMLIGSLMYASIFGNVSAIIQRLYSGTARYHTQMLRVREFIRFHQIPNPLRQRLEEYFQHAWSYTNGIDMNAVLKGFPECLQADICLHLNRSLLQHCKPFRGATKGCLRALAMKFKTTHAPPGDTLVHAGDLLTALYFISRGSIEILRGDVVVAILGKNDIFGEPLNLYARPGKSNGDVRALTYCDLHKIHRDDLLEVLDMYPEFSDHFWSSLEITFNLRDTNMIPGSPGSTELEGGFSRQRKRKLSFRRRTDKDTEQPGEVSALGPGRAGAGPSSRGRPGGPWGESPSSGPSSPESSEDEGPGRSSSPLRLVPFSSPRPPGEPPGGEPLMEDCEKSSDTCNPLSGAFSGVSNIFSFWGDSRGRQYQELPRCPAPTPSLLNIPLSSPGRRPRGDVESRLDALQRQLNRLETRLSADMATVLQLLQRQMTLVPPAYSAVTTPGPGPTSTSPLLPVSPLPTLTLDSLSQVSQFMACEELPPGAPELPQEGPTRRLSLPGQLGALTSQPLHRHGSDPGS
Procedure, shortened: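 hERG-BacMam U2OS, 2000 cells/well; 0.7X FluxOR loading 1 hr RT dark; cpd ~10 min 37 °C; stim buffer; FDSS fluorescence 2 min @ 1 s; AC50 Hill fit.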

[2] = target: Luciferin 4-monooxygenase (Photinus pyralis) (UniProt P08659); assay: Biochemical firefly luciferase enzyme assay for NPC (AID 624030);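 also: purified P. pyralis luciferase at 10 nM with luciferin and ATP substrate; series mostly up to about 59 µM; nearly all actives have a fitted effect of over 70% in size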
Sequence of Luciferin 4-monooxygenase (Photinus pyralis) (P08659 whole entry, looked up): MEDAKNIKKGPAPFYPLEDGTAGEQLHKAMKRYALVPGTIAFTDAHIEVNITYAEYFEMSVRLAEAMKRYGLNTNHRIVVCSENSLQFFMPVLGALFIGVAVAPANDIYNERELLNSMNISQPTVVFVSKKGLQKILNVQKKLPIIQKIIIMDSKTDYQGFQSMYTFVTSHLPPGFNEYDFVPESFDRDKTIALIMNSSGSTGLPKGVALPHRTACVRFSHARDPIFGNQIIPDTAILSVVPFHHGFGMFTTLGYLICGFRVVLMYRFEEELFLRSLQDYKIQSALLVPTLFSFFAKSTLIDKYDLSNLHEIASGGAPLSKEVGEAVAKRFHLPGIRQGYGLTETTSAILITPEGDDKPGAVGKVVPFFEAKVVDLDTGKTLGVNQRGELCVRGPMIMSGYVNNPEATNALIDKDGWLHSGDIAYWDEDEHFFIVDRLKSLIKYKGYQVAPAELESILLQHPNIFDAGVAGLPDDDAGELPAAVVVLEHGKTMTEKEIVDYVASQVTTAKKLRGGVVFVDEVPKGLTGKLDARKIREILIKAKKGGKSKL
Procedure, shortened: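 Purified P. pyralis luciferase at 10 nM in 50 mM Tris Acetate (final), luminescence read within 5 minutes of enzyme addition to compounds. Activity normalised to PTC124 versus DMSO; concentration-response curves classed by r2, magnitude and activity.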

[3] = S16 Schwann cell viability assay (CellTiter-Glo assay) (AID 624031);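 also: native untransfected S16 rat Schwann cells; cellular ATP luminescence as a viability measure; series mostly up to about 58 µM; nearly all actives have a fitted effect of over 70% in size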
Procedure, shortened: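 Cells were seeded at 500-750 per well in phenol red-free DMEM with 10% FBS and left overnight. Compounds or DMSO were pinned in, incubation ran 24 h at 37 °C/5% CO2, then CellTiter-Glo reagent was added and luminescence measured.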

Measured: Potency

CC(=O)Nc1ccc(OCCOCCOc2ccc(NC(C)=O)cc2)cc1
inactive: [1] | [2] | [3]

COc1ccc(NS(=O)(=O)c2ccc(N)cc2)nn1
inactive: [1] | [2] | [3]

CC(C)CCCC(C)CCCC(C)CCCCC(C)CCCC(C)CCCC(C)C (stereo unspecified)
inactive: [1] | [2] | [3]

CC[N+](C)(CC)CCOC(=O)C1c2ccccc2Oc2ccccc21
inactive: [1] | [2] | [3]

C[C@@H](N)C(=O)O
inactive: [1] | [2] | [3]

CCc1nnc(NS(=O)(=O)c2ccc(N)cc2)s1
inactive: [1] | [2] | [3]

Cc1c(Cn2ccnc2)c2ccccc2n1CCC(=O)O
inactive: [1] | [2] | [3]

CN1C(C)(C)CCCC1(C)C
inactive: [1] | [2] | [3]

CCCCCC(C)N (stereo unspecified)
inactive: [1] | [2] | [3]

CC(=O)N[C@@H](Cc1ccc(O)cc1)C(=O)O
inactive: [1] | [2] | [3]

C=CCSCC1Nc2cc(Cl)c(S(N)(=O)=O)cc2S(=O)(=O)N1 (stereo unspecified)
inactive: [1] | [2] | [3]

CCCNC(C)(C)COC(=O)c1ccccc1
inactive: [1] | [2] | [3]

Cc1cc(OI)c(C(C)C)cc1-c1cc(C(C)C)c(OI)cc1C
inactive: [1] | [2] | [3]

O=C(Cn1ccnc1[N+](=O)[O-])NCCO
inactive: [1] | [2] | [3]

CC(=O)Oc1cccc(O)c1
inactive: [1] | [2] | [3]

O=C(O)c1ccc[n+]([O-])c1
inactive: [1] | [2] | [3]

O=C1CC[C@@H](C(=O)O)N1
inactive: [1] | [2] | [3]
